Data on twelve compounds can be found in article PMC5540273 (PLoS ONE, 2017).
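Note: KINOMEscan kinase panel screen.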

For the experiment, the system named is MAP3K15. The settings on record: concentration: 1 μM, replicates: in singlicate; n = 1.
Consider `CC(C)(C)c1ccc2nccc(Nc3cccc(O)c3)c2c1` [GW856795], for which the “%Inh” value worked out at 0%.

`COc1cc2c(cc1OCCN1CCNCC1)ncc1c3ccc(C#N)cc3[nH]c21`: the “%Inh” value worked out at 90.1%.

Take `COc1cc(Nc2nccc(-c3c(-c4cccc(NC(=O)c5c(F)cccc5F)c4)nn4ccccc34)n2)cc(OC)c1OC` [GSK323521]: the “%Inh” value was 0%.

`Cc1ccc(S(=O)(=O)Nc2ccc(Nc3nccc(Nc4cccc5[nH]ncc45)n3)cc2)cc1` [GSK581271]: the “%Inh” value is 0%.

As to `CCc1ccc(-c2ccc3c(c2)-c2c(cnn2C)S(=O)(=O)N3C)cc1`, the “%Inh” value was determined as 0%.

As for `O=C(Nc1cccc(-c2nn3ncccc3c2-c2ccnc(Nc3ccccc3)n2)c1)c1c(F)cccc1F` [GSK198271], the “%Inh” value amounted to 0%.

In the case of `Fc1ccc(-c2ncn(C3CCNCC3)c2-c2ccnc(Oc3ccc(-c4ccccc4)cc3)n2)cc1` [SB-245391], the “%Inh” value was determined as 22%.

With `CN(c1ccc(NC(=O)Nc2cc(C(F)(F)F)ccc2F)cc1)c1ccnc(Nc2ccc(S(N)(=O)=O)cc2)n1` [GW809893], the “%Inh” value is recorded as 0%.

With `CC(=O)Nc1nc2cnc(Nc3cc(NC(=O)c4cccc(C5(C#N)CC5)c4Cl)ccc3C)nc2s1`, the “%Inh” value turned out to be 0%.

With `Cl.c1ccc(-c2ccc3c(Nc4ccc5[nH]ncc5c4)ccnc3c2)nc1` [GW440137], the “%Inh” value amounted to 4%.

With `COc1cc(Nc2ncc3c(C)nc(-c4cc5ccccc5[nH]4)n3n2)cc(OC)c1OC` [GW869516], the “%Inh” value was 0%.

For the compound `COC(=O)Nc1nc2ccc(Oc3ccc(NC(=O)Nc4cc(C(F)(F)F)ccc4F)cc3)cc2n1C.Cl` [GW692089], the “%Inh” value amounted to 0%.
